Results: PubChem BioAssay (NCATS)
Where “and” joins values, the source holds several entries; their conditions need not be identical. Equal values may be shown once. Inconclusive results are not listed. A number with no mark means an inactive call. Calls of active or inactive are those of the source. Calls come from the whole dose curve; as a rule, active = well fitted cell-killing curve with a large enough effect; inconclusive = small, poorly fitted or top-dose-only effect; inactive = no such curve, though single readings can be large or run the other way.
Potency is the fitted concentration of half-maximal effect.

Assay: qHTS of pediatric cancer cell lines to identify multiple opportunities for drug repurposing: Confirmatory screen for BT-37 cells (AID 1347117); note: nearly all actives have a fitted effect of over 55% in size
Settings: BT-37 pediatric cancer cells, viability; series mostly up to 45.9 µM; activity change, negative = cytotoxic: at the top concentration
Description: Drug repurposing or repositioning has been offered as a strategy for drug development in oncology programs. This approach has special potential for childhood cancers and other rare or orphan diseases, where the expected return on new drug development has been a disincentive to pharmaceuticals.
In this project we exploit the poly-pharmacology of drugs to discover new indications via phenotypic screening of a panel of 19 well-characterized cell lines derived from solid tumors seen in children and adolescents. The goal is to identify approved drugs with previously unrecognized anticancer properties that has the potential to reveal new mechanisms and biological processes involved in carcinogenesis or drug resistance. We employed a titration-based paradigm (quantitative high-throughput screening or qHTS), where all compounds were tested at multiple concentrations for their effect on cell viability. Concentration-response curves (CRCs) were derived directly from the primary screen, and both potency and efficacy values were used to identify compounds with robust bioactivity profiles. We screened the NIH Chemical Genomics Center (NCGC) Pharmaceutical Collection (NPC) and Mechanism Interrogation Plate (MIPE) small molecule collections of approved and investigational compounds against these cell lines; and measured metabolically active cells after 48 hours of compound treatment as a proxy for cell viability.
Assay Submitter: Nathalia J. Martinez, National Center for Advancing Translational Sciences, National Institutes of Health, Rockville, MD, USA; email: natalia.martinez@nih.gov
[1] Shen, M et al. Quantitative high-throughput phenotypic screening of pediatric cancer cell lines identifies multiple opportunities for drug repurposing. Oncotarget 2017 Dec 19;9(4):4758-4772. PMID 29435139.
The cells were obtained from University of North Carolina (UNC), Pediatric Preclinical Testing Program (PPT), and Coriell Institute (CI).
qHTS cell viability assay:
Cells were assayed in growth media at a density of 500-1,000 cells/well. Five microliters of cells were dispensed into 1,536-well, white, solid-bottom, TC-treated plates (Greiner Bio One) using a multidrop dispenser and incubated at 37 degrees C, 5% CO2, under a humidified atmosphere for 5 hours. Twenty-three nanoliters of compounds and controls (neutral control DMSO or positive control bortezomib at final concentration of 2.3 µM) were subsequently transferred by Kalypsys pintool. For primary screens, the MIPE collection was tested at 11-point dilutions (final concentrations range from 0.78 nM to 46 µM) and the NPC collection at 8-point dilutions (final concentrations range from 0.59 nM to 46 µM). Compounds tested in follow-up screens were assayed at 11-point dilutions. Cells were incubated for 48 hours, followed by addition of 3 µL of CellTiter-Glo (Promega). After a 15 min incubation at room temperature, samples were analyzed for luminescence intensity using a ViewLux High-throughput CCD imager equipped with clear filters.
In the case of `Nc1nc(Cl)nc2c1ncn2[C@H]1C[C@H](O)[C@@H](CO)O1`, the Potency is reported as 208 nM (active).
In the case of `CC1(C)C(=O)N(CCN2CCC(C(=O)c3ccc(F)cc3)CC2)c2ccccc21`, the “activity change, negative = cytotoxic” value is reported as -17.6%.
For `CCOc1cc(CC(=O)N[C@@H](CC(C)C)c2ccccc2N2CCCCC2)ccc1C(=O)O`, the “activity change, negative = cytotoxic” value was 8.42%.
For `Cc1cc(C2CCCCC2)n(O)c(=O)c1`, the Potency was 2330 nM (active).
In the case of `CCN(CCO)CCCC(C)Nc1ccnc2cc(Cl)ccc12` (stereo not drawn), the “activity change, negative = cytotoxic” value is reported as -8.37%.
With `CN(C)c1ccc(O)c2c1C[C@H]1C[C@H]3[C@H](N(C)C)C(=O)C(C(N)=O)=C(O)[C@@]3(O)C(=O)C1=C2O` the “activity change, negative = cytotoxic” value was -16.3%.
In the case of `CC(C)C[C@H](NC(=O)[C@H](Cc1ccccc1)NC(=O)c1cnccn1)B(O)O`, the Potency is reported as 46.5 nM (active).
For `Clc1ccc(C(Cn2ccnc2)OCc2ccsc2Cl)c(Cl)c1` (stereo not drawn), the Potency was 7370 nM (active).
For `c1cnc2cc3c(cc2n1)C1CNCC3C1`, the “activity change, negative = cytotoxic” value was -1.5%.
In the case of `Cc1ccc(Nc2nccc(N(C)c3ccc4c(C)n(C)nc4c3)n2)cc1S(N)(=O)=O`, the “activity change, negative = cytotoxic” value is reported as -28.9%.
For `CN(C)c1ccc2nc3ccc(=[N+](C)C)cc-3sc2c1`, the Potency was 928 nM (active).
With `O=C(CCc1ccc(O)cc1)c1c(O)cc(O)cc1O` the “activity change, negative = cytotoxic” value was -4%.
In the case of `CCN(CC)CCOc1ccc(Nc2ncc3cc(-c4c(Cl)cccc4Cl)c(=O)n(C)c3n2)cc1`, the Potency is reported as 4650 nM (active).
With `Clc1ccc(C(Cn2ccnc2)OCc2ccc(Sc3ccccc3)cc2)c(Cl)c1` (stereo not drawn) the Potency was 26100 nM (active).
In the case of `C=C(c1ccc(C(=O)O)cc1)c1cc2c(cc1C)C(C)(C)CCC2(C)C`, the “activity change, negative = cytotoxic” value is reported as -13.2%.
For `Oc1ccc(-c2nc(-c3ccc(F)cc3)c(-c3ccncc3)[nH]2)cc1`, the Potency was 737 nM (active).
In the case of `CCc1nc(N)nc(N)c1-c1ccc(Cl)cc1`, the Potency is reported as 5220 nM (active).
In the case of `CCCOc1ccc2nc(NC(=O)OC)[nH]c2c1`, the Potency is reported as 1310 nM (active).
With `CC(S)C(=O)NCC(=O)O` (stereo not drawn) the “activity change, negative = cytotoxic” value was 1.92%.
With `CC[C@]1(O)C[C@H]2CN(CCc3c([nH]c4ccccc34)[C@@](C(=O)OC)(c3cc4c(cc3OC)N(C=O)[C@H]3[C@@](O)(C(=O)OC)[C@H](OC(C)=O)[C@]5(CC)C=CCN6CC[C@]43[C@@H]65)C2)C1` the Potency was 14.7 nM (active) and 131 nM (active).
In the case of `CCN(CC)C(=S)SSC(=S)N(CC)CC`, the Potency is reported as 414 nM (active).
For `O=C1c2c(O)cc(O)cc2OC(c2ccc(O)c(O)c2)C1O` (stereo not drawn), the “activity change, negative = cytotoxic” value was -3.97%.
For `CCCCc1ccc2nc(NC(=O)OC)[nH]c2c1`, the Potency was 414 nM (active).
